Here are results for 40 molecules from PubChem BioAssay.

SMILES strings stand for the structures. Activity calls are given as the source filed them.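 How the source made its calls: active means Her2 level under about 52% in both replicate screens, with viability over 70% of control (limit read from the data); inconclusive means Her2 under the limit in one screen only, or viability under 70%; inactive means Her2 level above the set limit.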

Test system in the first test: not listed separately
As to the kind of experiment: reducers of endogenous Her2 protein level, primary screen, SKBR3 breast tumor cells, AlphaScreen, ATP viability (AID 461).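 On viability: percent of carrier control wells set as 100% viability.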 To be noted: 18-24 h, measured here: SKBR3 viability, ATP luminescence, at 10 µM.
Consider `CCOC(=O)C(NC(C)=O)(NS(=O)(=O)c1ccccc1)C(F)(F)F` (stereo not given), for which the viability is 122%.
For the molecule `N#Cc1c(/N=C/c2ccco2)sc2c1CCC2`, the viability worked out at 99%.
Still for that read-out and setting: the figure for `c1ccc(-c2noc(C34CC5CC(CC(C5)C3)C4)n2)nc1` is 130%; for `COc1cc(S(=O)(=O)N2CCOCC2)ccc1NC(=O)COC(=O)C12CC3CC(CC(C3)C1)C2` it is 92%; for `Cc1cc(C)n(-c2nc3c(c(=O)n(Cc4ccc(Cl)c(Cl)c4)c(=O)n3C)n2C)n1` it is 103%.
On the same count and under the same terms, the result for `O=C(CCN1C(=O)COc2ccccc21)NCCCN1CCN(c2ccccc2F)CC1` reads 105%; that for `CC(=O)c1cc(F)c(N2CCN(C(=O)Cc3ccccc3)CC2)cc1C`, 96.5%.
On to `COc1ccc(-n2nnnc2-c2cccc(OC)c2)cc1`, for which the viability amounted to 102%.
On the same count and under the same terms, the result for `COc1ccc(OC)c(Nc2cc(-c3ccccc3)nc(N)n2)c1` reads 72%; that for `Cc1ccc(-c2csc3ncn(-n4c(C)ccc4C)c(=O)c23)o1`, 96%.
Turning to `O=C(CN1C(=O)CCSc2ccccc21)Nc1ccccc1`, the viability worked out at 113%.
Turning to `CC(=O)Nc1ccc(S(=O)(=O)Nc2nc3ccccc3nc2N2CCCC2)cc1`, the viability amounted to 99.5%.
On the same count and under the same terms, the result for `CC(=O)c1cnc2cc(-c3ccccc3)nn2c1C` reads 91.5%; that for `Nc1cc(C(=O)O)ccc1Nc1ccc(F)c(F)c1`, 88%; that for `O=C(NCc1cccnc1)c1cn(CCc2ccccc2)nn1`, 99.5%.
Turning to `COc1ccc(-n2c(SCc3ccc(C#N)cc3)nnc2-c2ccccn2)cc1`, the viability was 82.5%.
For `CC(C)(C)OC(=O)N1CCC(C(=O)N2CCCCCC2)CC1`, the viability came out at 94%.
On to `CC(NO)C(C)(C)NO` (stereo not given), for which the viability is 92%.
Take `CCn1c(=O)cc(OCC(=O)Nc2cc(C)ccn2)c2ccccc21`: the viability stood at 80%.
On the same count and under the same terms, the figure for `CCC(=O)N1CCc2cc(S(=O)(=O)CCC(=O)Nc3ccc(C)c(F)c3)ccc21` is 100%.
On to `CCN(CC)S(=O)(=O)N1CCC(C(=O)NC2CCCc3ccccc32)CC1` (stereo not given), for which the viability is 78%.
On the same count and under the same terms, the figure for `O=C(CN1C(=O)c2cccc3cccc1c23)N1CCN(c2ccccc2)CC1` is 100%.
On the same count and under the same terms, the figure for `CC(C)CCn1c(=O)c2ccccc2n2c(CN(C)Cc3ccccc3)nnc12` is 83.5%; for `C=CCn1c(SCC(=O)NC23CC4CC(CC(C4)C2)C3)nc(O)cc1=O` it is 138%; for `Nc1nnc(C(=O)c2ccccc2N)s1` it is 108%.
In the case of `COc1ccc(CCNC(=O)C2CC(=O)N(c3ccccc3)C2)cc1OC` (stereo not given), the viability worked out at 124%.
Still for that read-out and setting: the result for `O=C(NCc1nnc(SCC(=O)N2CCCCCC2)o1)c1ccco1` reads 104%; that for `COc1ccc(CNc2nc(NCc3ccc(OC)cc3)n(S(C)(=O)=O)n2)cc1`, 104%.
With `CCCCc1c(O)nc(SCCN(C)C)n(-c2ccccc2)c1=O`, the viability amounted to 93.5%.
Consider `COc1ccc(C(=O)OC(COc2ccccc2)Cn2ccnc2)cc1` (stereo not given), for which the viability was 83%.
Regarding `O=S1(=O)CC(N2CCOCC2)c2ccccc21` (stereo not given), the viability worked out at 95%.
Still for that read-out and setting: the result for `CN(C)C(=O)N1CCCC(C(=O)NCc2ccccc2)C1` (stereo not given) reads 89%; that for `O=C(NCc1ccco1)c1cnc2n(c1=O)CCS2`, 101%.
In the case of `C#CC(CO)N(CCN(Cc1ccccc1)C(C#C)CO)Cc1ccccc1` (stereo not given), the viability turned out to be 107%.
Still for that read-out and setting: the figure for `COC(=O)c1ccccc1NC(=O)C1CC(=O)N(c2ccc(F)cc2)C1` (stereo not given) is 121%; for `Cc1noc(NS(=O)(=O)c2ccc(N3C(=O)c4ccccc4C3=O)cc2)c1C` it is 116%; for `CCn1c(SCC(=O)c2ccc(F)cc2)nnc1-c1ccoc1C` it is 104%.
`CCC(C)(C(=O)NC1CCCCC1)N(Cc1ccco1)C(=O)c1ccc2c(c1)OCO2` (stereo not given): the viability stood at 92.5%.
For the molecule `CC(=O)c1cc(C#N)c(SCC(=O)OC(C)C)nc1C`, the viability was 102%.
Still for that read-out and setting: the result for `CCOC(=O)c1c(C)[nH]c(C=Nc2ccccc2)c1O` reads 94%.

The next test deals with Receptor tyrosine-protein kinase erbB-2 (Homo sapiens) (UniProt P04626). The test is described as above. To be noted: 18-24 h, at 10 µM, stronger effect = lower value.
Sequence of Receptor tyrosine-protein kinase erbB-2 (Homo sapiens) (P04626 whole entry, looked up): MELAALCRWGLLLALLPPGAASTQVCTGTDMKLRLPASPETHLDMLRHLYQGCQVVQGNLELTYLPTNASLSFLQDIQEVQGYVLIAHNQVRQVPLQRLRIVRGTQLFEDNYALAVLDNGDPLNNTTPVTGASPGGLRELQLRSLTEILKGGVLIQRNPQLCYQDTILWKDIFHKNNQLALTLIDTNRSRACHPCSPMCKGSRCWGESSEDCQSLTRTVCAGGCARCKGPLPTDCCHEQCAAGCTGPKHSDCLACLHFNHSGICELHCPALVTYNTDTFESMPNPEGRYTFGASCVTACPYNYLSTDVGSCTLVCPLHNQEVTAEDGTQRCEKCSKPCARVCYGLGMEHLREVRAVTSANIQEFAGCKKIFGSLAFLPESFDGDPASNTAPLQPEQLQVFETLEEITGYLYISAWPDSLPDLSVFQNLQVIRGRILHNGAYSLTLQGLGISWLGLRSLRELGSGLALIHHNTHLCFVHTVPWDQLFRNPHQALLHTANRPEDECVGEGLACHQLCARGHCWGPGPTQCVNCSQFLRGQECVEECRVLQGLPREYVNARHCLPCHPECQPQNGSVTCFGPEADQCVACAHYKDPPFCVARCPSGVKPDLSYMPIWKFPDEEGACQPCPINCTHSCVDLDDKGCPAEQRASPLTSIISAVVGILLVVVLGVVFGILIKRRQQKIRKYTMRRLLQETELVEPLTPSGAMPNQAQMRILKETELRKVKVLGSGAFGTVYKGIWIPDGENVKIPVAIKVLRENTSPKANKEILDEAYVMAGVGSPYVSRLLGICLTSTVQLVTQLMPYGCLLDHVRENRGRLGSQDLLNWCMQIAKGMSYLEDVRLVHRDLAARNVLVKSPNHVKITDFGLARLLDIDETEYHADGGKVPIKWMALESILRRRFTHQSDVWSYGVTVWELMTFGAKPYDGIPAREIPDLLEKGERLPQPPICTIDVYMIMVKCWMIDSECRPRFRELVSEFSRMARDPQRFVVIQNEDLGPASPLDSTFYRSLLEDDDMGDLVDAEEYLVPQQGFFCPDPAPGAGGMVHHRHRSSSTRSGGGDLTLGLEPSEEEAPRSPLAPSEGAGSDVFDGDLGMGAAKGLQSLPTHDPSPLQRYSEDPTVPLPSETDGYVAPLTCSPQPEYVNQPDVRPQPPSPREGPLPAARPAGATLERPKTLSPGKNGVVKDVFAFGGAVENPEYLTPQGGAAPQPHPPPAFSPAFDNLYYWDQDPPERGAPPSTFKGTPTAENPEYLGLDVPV
Turning to `CCOC(=O)C(NC(C)=O)(NS(=O)(=O)c1ccccc1)C(F)(F)F` (stereo not given), the Her2 level was 101% (inactive).
Consider `N#Cc1c(/N=C/c2ccco2)sc2c1CCC2`, for which the Her2 level was 139% (inactive).
As for `c1ccc(-c2noc(C34CC5CC(CC(C5)C3)C4)n2)nc1`, the Her2 level is 106% (inactive).
`COc1cc(S(=O)(=O)N2CCOCC2)ccc1NC(=O)COC(=O)C12CC3CC(CC(C3)C1)C2`: the Her2 level was 73.5% (inactive).
The same measure, in the same setting: the figure for `Cc1cc(C)n(-c2nc3c(c(=O)n(Cc4ccc(Cl)c(Cl)c4)c(=O)n3C)n2C)n1` is 99% (inactive); for `O=C(CCN1C(=O)COc2ccccc21)NCCCN1CCN(c2ccccc2F)CC1` it is 118% (inactive).
For `CC(=O)c1cc(F)c(N2CCN(C(=O)Cc3ccccc3)CC2)cc1C`, the Her2 level is 97% (inactive).
On to `COc1ccc(-n2nnnc2-c2cccc(OC)c2)cc1`, for which the Her2 level was 87.5% (inactive).
In the case of `COc1ccc(OC)c(Nc2cc(-c3ccccc3)nc(N)n2)c1`, the Her2 level was 69% (inactive).
Still for that read-out and setting: the figure for `Cc1ccc(-c2csc3ncn(-n4c(C)ccc4C)c(=O)c23)o1` is 114% (inactive).
Regarding `O=C(CN1C(=O)CCSc2ccccc21)Nc1ccccc1`, the Her2 level is 94% (inactive).
Still for that read-out and setting: the result for `CC(=O)Nc1ccc(S(=O)(=O)Nc2nc3ccccc3nc2N2CCCC2)cc1` reads 98% (inactive); that for `CC(=O)c1cnc2cc(-c3ccccc3)nn2c1C`, 110% (inactive).
Same read-out and setting: the figure for `Nc1cc(C(=O)O)ccc1Nc1ccc(F)c(F)c1` is 112% (inactive); for `O=C(NCc1cccnc1)c1cn(CCc2ccccc2)nn1` it is 93% (inactive); for `COc1ccc(-n2c(SCc3ccc(C#N)cc3)nnc2-c2ccccn2)cc1` it is 91.5% (inactive).
In the case of `CC(C)(C)OC(=O)N1CCC(C(=O)N2CCCCCC2)CC1`, the Her2 level was 87.5% (inactive).
On the same count and under the same terms, the figure for `CC(NO)C(C)(C)NO` (stereo not given) is 101% (inactive); for `CCn1c(=O)cc(OCC(=O)Nc2cc(C)ccn2)c2ccccc21` it is 77% (inactive).
On the same count and under the same terms, the result for `CCC(=O)N1CCc2cc(S(=O)(=O)CCC(=O)Nc3ccc(C)c(F)c3)ccc21` reads 98.5% (inactive); that for `CCN(CC)S(=O)(=O)N1CCC(C(=O)NC2CCCc3ccccc32)CC1` (stereo not given), 118% (inactive).
Turning to `O=C(CN1C(=O)c2cccc3cccc1c23)N1CCN(c2ccccc2)CC1`, the Her2 level is 103% (inactive).
On the same count and under the same terms, the figure for `CC(C)CCn1c(=O)c2ccccc2n2c(CN(C)Cc3ccccc3)nnc12` is 100% (inactive); for `C=CCn1c(SCC(=O)NC23CC4CC(CC(C4)C2)C3)nc(O)cc1=O` it is 108% (inactive); for `Nc1nnc(C(=O)c2ccccc2N)s1` it is 91% (inactive).
On the same count and under the same terms, the figure for `COc1ccc(CCNC(=O)C2CC(=O)N(c3ccccc3)C2)cc1OC` (stereo not given) is 99.5% (inactive); for `O=C(NCc1nnc(SCC(=O)N2CCCCCC2)o1)c1ccco1` it is 100% (inactive); for `COc1ccc(CNc2nc(NCc3ccc(OC)cc3)n(S(C)(=O)=O)n2)cc1` it is 114% (inactive).
As to `CCCCc1c(O)nc(SCCN(C)C)n(-c2ccccc2)c1=O`, the Her2 level is 110% (inactive).
For `COc1ccc(C(=O)OC(COc2ccccc2)Cn2ccnc2)cc1` (stereo not given), the Her2 level was 97% (inactive).
On the same count and under the same terms, the figure for `O=S1(=O)CC(N2CCOCC2)c2ccccc21` (stereo not given) is 98% (inactive).
Same read-out and setting: the figure for `CN(C)C(=O)N1CCCC(C(=O)NCc2ccccc2)C1` (stereo not given) is 92% (inactive); for `O=C(NCc1ccco1)c1cnc2n(c1=O)CCS2` it is 94.5% (inactive).
Still for that read-out and setting: the figure for `C#CC(CO)N(CCN(Cc1ccccc1)C(C#C)CO)Cc1ccccc1` (stereo not given) is 85% (inactive).
In the case of `COC(=O)c1ccccc1NC(=O)C1CC(=O)N(c2ccc(F)cc2)C1` (stereo not given), the Her2 level was 77% (inactive).
The same measure, in the same setting: the result for `Cc1noc(NS(=O)(=O)c2ccc(N3C(=O)c4ccccc4C3=O)cc2)c1C` reads 98% (inactive).
The same measure, in the same setting: the result for `CCn1c(SCC(=O)c2ccc(F)cc2)nnc1-c1ccoc1C` reads 97.5% (inactive); that for `CCC(C)(C(=O)NC1CCCCC1)N(Cc1ccco1)C(=O)c1ccc2c(c1)OCO2` (stereo not given), 89% (inactive); that for `CC(=O)c1cc(C#N)c(SCC(=O)OC(C)C)nc1C`, 80.5% (inactive).
Still for that read-out and setting: the figure for `CCOC(=O)c1c(C)[nH]c(C=Nc2ccccc2)c1O` is 91.5% (inactive).
